# Values joined by “and” are separate entries in the source; they are usually repeats but may differ in a detail not shown here. Identical values can stand only once. Active and inactive are the calls of the source.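 How the source made its calls, unless noted: active means normalized viability below 100% at a tested concentration; inactive means the rest.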
# How the values were obtained:
# [1] = compounds altering viability of human ES cells (AID 493140; call rule not given here;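 further: cells exposed to compounds for four days before counting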); settings: human embryonic stem cell survival screen; stronger effect = higher value
# [2] = P. berghei load reduction in hepatocytes – cell-based, HepG2, luciferase luminescence, HepG2 viability, primary screen (AID 624349; in the data active means parasite load remaining mostly below about 12%, no sharp cut-off; inactive means mostly above about 10%;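 further: 100% = mean of DMSO negative control wells on the same plate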); settings: P. berghei liver stage in HepG2, luciferase luminescence, concentration not given here; parasite load remaining: stronger effect = lower value; viability: measured here: HepG2 viability without parasites
# [3] = stimulators of insulin release from INS-1E, primary screen, cell-based, 5 mM glucose, NPC library (AID 1117329;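 active means compound raises insulin release from rat beta cells at 5 mM glucose, no numeric limit stated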); settings: rat INS-1E insulin secretion, at 10 µM, stronger effect = higher value
# [4] = growth inhibition of GSK3B-pretreated HCT116 cells – cell-based, CellTiter-Glo, 0.2 to 20 µM (AID 1117336;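 active means compounds lowering colon cancer cell viability after pretreatment blocking the GSK3B kinase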); settings: HCT116 viability after GSK3B inhibitor, at 20 µM, stronger effect = higher value
# [5] = inhibition of endothelial tube formation, primary screen, imaging, VEGF stimulated, CD31 staining, tube area, NPC library (AID 1117340;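 active means compound that reduces growth-factor-driven endothelial tube area in a mixed cell culture, no cutoff stated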); settings: VEGF-stimulated ADSC/ECFC co-culture, at 10 µM, stronger effect = higher value
# [6] = GLP1 release stimulators, primary, NCI-H716, NPC library (AID 1117341;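 active means compound raises GLP1 secretion from the human gut endocrine cells, with no numeric limit stated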); settings: NCI-H716 cells, at 10 µM, stronger effect = higher value
# [7] = HCT116 colon cancer cell growth inhibition, primary screen, CellTiter-Glo luminescence, NPC library (AID 1117342;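 active means compounds that lower survival of HCT116 colon cancer cells in the luminescence readout, no numeric limit stated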); settings: at 20 µM (top of the series)
# [8] = reduced SW480 viability measured with CellTiter-Glo, NPC library, primary (AID 1117343;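 active means compounds that lower viability of the colon cancer cells in the luminescence readout, with no numeric limit stated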); settings: CellTiter-Glo luminescence; at 20 µM (top of the series) unless noted
# [9] = NPC library primary testing for decreased DLD-1 cell viability via CellTiter-Glo (AID 1117346;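 active means compounds that lower survival of DLD-1 colon cancer cells in the luminescence readout, no cutoff given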); settings: DLD-1 viability, CellTiter-Glo luminescence; at 20 µM (top of the series)
# [10] = modulation of C. elegans fzo-1 (AID 1259413; call rule not given here;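 further: fzo-1 mutant C. elegans worms in liquid wells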); settings: C. elegans fzo-1 modulator screen, mean read-out; stronger effect = higher value
# [11] = EMT-state selective cytotoxicity in co-culture – imaging, PC-3E GFP, TEM4-18 mCherry, primary screen (AID 1345086;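 active means compounds killing one labelled cell type while sparing the other, by normalised counts and ratio limits, not self-fluorescent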;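 further: cells exposed to compound for 72 h before imaging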;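 on red/green cell ratio (normalised): normalised mesenchymal count divided by normalised epithelial count so high means epithelial killing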); settings: PC-3E GFP / TEM4-18 mCherry co-culture, imaging cell counts, at 1 µM
# [12] = viability loss with induced miR-34 in A549 – imaging, A549 dox-inducible miR-34, nuclei and caspase counts, primary screen (AID 1347080;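 active means compounds whose cell count with miR-34 switched on is under 0.7 times the count with it off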); settings: A549 miR-34 inducible, Hoechst nuclei count, 48 h
# [13] = MELAS cybrid and Rieske KO viability enhancers – cell-based, MELAS cybrids, Rieske KO mouse fibroblasts, CellTiter-Glo, primary screen (AID 1508586;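 active means mean z-score across replicates of 1.96 or higher in either the MELAS or the Rieske mutant cell line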;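 further: z relative to plate mean and SD of compound and empty wells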); settings: low glucose
# [14] = drug combination growth inhibition, ovarian cancer – cell-based, oncology-focused library, rucaparib conditional, profiling panel (AID 1508598); settings: patient-derived ovarian cancer cells, CellTiter-Glo viability, 144 h, stronger effect = lower value
# [15] = biological target: NAD(+) hydrolase SARM1 (Homo sapiens) (UniProt Q6SZW1); assay: blocking NAD cleavage by SARM1 SAM-TIR – cell lysate, NAD-Glo luminescence (AID 1508614;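 active means compound whose remaining NAD level is above about 45 nM, limit read from the data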); settings: SAM-TIR HEK293T lysate NADase, at 1 µM, stronger effect = higher value
# NAD(+) hydrolase SARM1 (Homo sapiens), sequence (Q6SZW1 whole entry, looked up): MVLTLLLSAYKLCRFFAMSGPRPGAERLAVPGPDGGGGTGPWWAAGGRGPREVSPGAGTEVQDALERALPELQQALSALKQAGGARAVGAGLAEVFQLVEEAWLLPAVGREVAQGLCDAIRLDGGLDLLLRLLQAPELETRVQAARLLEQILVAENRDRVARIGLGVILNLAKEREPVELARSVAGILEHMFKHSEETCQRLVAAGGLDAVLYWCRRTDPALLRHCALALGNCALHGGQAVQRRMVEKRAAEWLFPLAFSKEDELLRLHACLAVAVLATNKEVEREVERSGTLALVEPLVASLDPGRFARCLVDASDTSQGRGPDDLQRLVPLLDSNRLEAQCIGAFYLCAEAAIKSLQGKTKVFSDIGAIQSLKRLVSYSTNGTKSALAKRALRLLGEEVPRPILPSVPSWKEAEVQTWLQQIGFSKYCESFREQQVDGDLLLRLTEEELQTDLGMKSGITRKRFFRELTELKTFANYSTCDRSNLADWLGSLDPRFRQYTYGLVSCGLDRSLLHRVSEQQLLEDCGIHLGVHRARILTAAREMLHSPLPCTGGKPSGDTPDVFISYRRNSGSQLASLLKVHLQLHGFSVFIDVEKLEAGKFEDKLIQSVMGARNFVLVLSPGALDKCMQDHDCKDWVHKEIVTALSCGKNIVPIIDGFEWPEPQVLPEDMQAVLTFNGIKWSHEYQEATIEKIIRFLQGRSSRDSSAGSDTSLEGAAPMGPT
# [16] = galactose survival enhancers in mitochondrial complex I cybrids – cell-based, galactose medium, ATP luminescence, primary screen (AID 1645843;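 active means z-score of at least 1.8 in each of two replicates, scored against plate mean and spread of sample wells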;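 further: positive z means more ATP and so rescue of galactose-driven cybrid death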); settings: complex I mutant cybrid cells, 72 h, stronger effect = higher value
smiles,measurement,setting,value
CC(C)n1c(/C=C/[C@@H](O)C[C@@H](O)CC(=O)O)c(-c2ccc(F)cc2)c2ccccc21,survival,[1],2.5 (inactive)
same,parasite load remaining,[2],164% (inactive) and 130% (inactive)
same,viability,[2],82.3% and 114%
same,insulin secretion stimulation,[3],3.6% (inactive)
same,viability decrease,[4],97.8% (active)
same,tube area decrease,[5],100% (active)
same,GLP1 secretion stimulation,[6],1.4% (inactive)
same,inhibition of viability,[7],88.8% (active)
same,viability decrease (inhibition),[8],111% (active)
same,viability decrease (inhibition),[9],50.2% (active)
same,mean signal,[10],243 (inactive)
same,red/green cell ratio (normalised),"[11]; actives lie on both sides, counts scaled to control wells, 1 = unselective",0.7 (inactive)
same,normalised cell number,[11]; measured here: epithelial PC-3E GFP cell survival,0.75
same,normalised cell number,[11]; measured here: mesenchymal TEM4-18 mCherry cell survival,0.53
same,fold change,"[12]; stronger effect = lower value, cell number ratio, induced over uninduced",1.1 (inactive) and 1.08 (inactive)
same,fold change,[12]; measured here: relative caspase fold change +Dox/-Dox,0.844 and 2.14
same,cell count,"[12]; measured here: total cells with miR-34 induction, stronger effect = lower value",1760 and 2100
same,cell count,[12]; measured here: total cells without miR-34 induction,1610 and 1940
same,z-score,"[13]; MELAS cybrid survival, CellTiter-Glo 48 h, stronger effect = higher value",-1.26 (inactive)
same,z-score,"[13]; Rieske KO mouse fibroblast survival, CellTiter-Glo 72 h",-0.983
same,viability,"[14]; at 0.000305 µM, OCI-C5x cells, with rucaparib 10 µM, 100% = cells with rucaparib alone",102% (inactive)
same,viability,"[14]; at 0.000305 µM, OCI-C5x cells, without rucaparib",102% (inactive)
same,viability,"[14]; at 0.000305 µM, OCI-P5x cells, with rucaparib 20 µM, 100% = cells with rucaparib alone",86.5% (active)
same,viability,"[14]; at 0.000305 µM, OCI-P5x cells, without rucaparib",89.2% (active)
same,viability,"[14]; at 0.00122 µM, OCI-C5x cells, with rucaparib 10 µM, 100% = cells with rucaparib alone",102% (inactive)
same,viability,"[14]; at 0.00122 µM, OCI-C5x cells, without rucaparib",109% (inactive)
same,viability,"[14]; at 0.00122 µM, OCI-P5x cells, with rucaparib 20 µM, 100% = cells with rucaparib alone",89.7% (active)
same,viability,"[14]; at 0.00122 µM, OCI-P5x cells, without rucaparib",88.8% (active)
same,viability,"[14]; at 0.00488 µM, OCI-C5x cells, with rucaparib 10 µM, 100% = cells with rucaparib alone",92% (active)
same,viability,"[14]; at 0.00488 µM, OCI-C5x cells, without rucaparib",96.6% (active)
same,viability,"[14]; at 0.00488 µM, OCI-P5x cells, with rucaparib 20 µM, 100% = cells with rucaparib alone",82.4% (active)
same,viability,"[14]; at 0.00488 µM, OCI-P5x cells, without rucaparib",87.2% (active)
same,viability,"[14]; at 0.0195 µM, OCI-C5x cells, with rucaparib 10 µM, 100% = cells with rucaparib alone",73.9% (active)
same,viability,"[14]; at 0.0195 µM, OCI-C5x cells, without rucaparib",71.3% (active)
same,viability,"[14]; at 0.0195 µM, OCI-P5x cells, with rucaparib 20 µM, 100% = cells with rucaparib alone",44.2% (active)
same,viability,"[14]; at 0.0195 µM, OCI-P5x cells, without rucaparib",53.6% (active)
same,viability,"[14]; at 0.0781 µM, OCI-C5x cells, with rucaparib 10 µM, 100% = cells with rucaparib alone",50.9% (active)
same,viability,"[14]; at 0.0781 µM, OCI-C5x cells, without rucaparib",54.7% (active)
same,viability,"[14]; at 0.0781 µM, OCI-P5x cells, with rucaparib 20 µM, 100% = cells with rucaparib alone",21.8% (active)
same,viability,"[14]; at 0.0781 µM, OCI-P5x cells, without rucaparib",31% (active)
same,viability,"[14]; at 0.313 µM, OCI-C5x cells, with rucaparib 10 µM, 100% = cells with rucaparib alone",32.6% (active)
same,viability,"[14]; at 0.313 µM, OCI-C5x cells, without rucaparib",33.3% (active)
same,viability,"[14]; at 0.313 µM, OCI-P5x cells, with rucaparib 20 µM, 100% = cells with rucaparib alone",8.26% (active)
same,viability,"[14]; at 0.313 µM, OCI-P5x cells, without rucaparib",10.2% (active)
same,viability,"[14]; at 1.25 µM, OCI-C5x cells, with rucaparib 10 µM, 100% = cells with rucaparib alone",20.2% (active)
same,viability,"[14]; at 1.25 µM, OCI-C5x cells, without rucaparib",22.5% (active)
same,viability,"[14]; at 1.25 µM, OCI-P5x cells, with rucaparib 20 µM, 100% = cells with rucaparib alone",5.66% (active)
same,viability,"[14]; at 1.25 µM, OCI-P5x cells, without rucaparib",4.09% (active)
same,viability,"[14]; at 5 µM, OCI-C5x cells, with rucaparib 10 µM, 100% = cells with rucaparib alone",7.97% (active)
same,viability,"[14]; at 5 µM, OCI-C5x cells, without rucaparib",7.19% (active)
same,viability,"[14]; at 5 µM, OCI-P5x cells, with rucaparib 20 µM, 100% = cells with rucaparib alone",5.66% (active)
same,viability,"[14]; at 5 µM, OCI-P5x cells, without rucaparib",4.42% (active)
same,remaining NAD,[15],10 nM (inactive)
same,z-score,[16],-0.215 (inactive) and -1.78 (inactive)
